Drawing on PubChem BioAssay (NCI), this text covers growth for 14 compounds.

Compounds without any hit were thinned out: in the full panel of roughly 83,000, 20% have a hit.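 Assay: single dose, 48 h. Readout: percent growth (0 = no net growth; negative = cell death). Active: <10.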 A number with no mark means an inactive call. The source made the active and inactive calls.

Experiment in all cases: NCI-60 one-dose screen, 48 h (100 = growth as untreated, 0 = no growth, -100 = all killed)
Common to all, as to details: 10 µM unless noted

Test [1] concerns SK-MEL-2 melanoma.
Test [2] relates to EKVX NSCLC.
The test system of test [3] is SN12C renal.
In test [4] the test system is UO-31 renal.
Test [5] has as its system TK-10 renal.
The test system of test [6] is ACHN renal.
For test [7], the system named is CAKI-1 renal.
For test [8], the system named is CCRF-CEM leukemia.
Test [9] deals with MOLT-4 leukemia.
The subject of test [10] is A498 renal.

In the case of `Cc1c(C)c2c(c(C)c1NC(=O)CCCCCCC(=O)O)CCC(C)(CCCC(C)CCCC(C)CCCC(C)C)O2` (stereo unspecified), the growth is 43.2% in test [1]; 86.3% in test [2]; 77.5% in [3]; 75.7% in [4]; 87.6% in [5]; 101% in test [6]. Moreover, the figures for the growth in test [7], in [8] and in test [9] were 100%, 71.3% and 76.7%, respectively.
For `O=C1CCC/C=C\C[C@H]2C=C(Cl)C(=O)/C2=C/C[C@H](CCCCC(F)(F)F)OC(=O)CCC/C=C\C[C@H]2C=C(Cl)C(=O)/C2=C/C[C@H](CCCCC(F)(F)F)O1`, the growth in test [1] was -45.5% [7.5 µM] (active); in test [2], 13.3% [7.5 µM]; in [3], -27.1% [7.5 µM] (active); in [4], -93.3% [7.5 µM] (active); in test [5], -23% [7.5 µM] (active); in [6], -93.1% [7.5 µM] (active). The results for the growth in [10] and in test [8] were -49.5% [7.5 µM] (active) and 3.14% [7.5 µM] (active), respectively.
On to `CC(=O)N1N=C(c2ccc(C)cc2)CC1c1ccc(Oc2ccc(Br)cc2)cc1` (stereo unspecified), for which the growth in test [1] was 106%; in test [2] it was 83.1%; in test [3], 78.5%; in test [4] it was 39.2%; in test [5], 71.1%; in [6], 99.5%. The growth in [7] was 74.6%; in test [8], 93.2%; in test [9], 71.3%.
Take `Nc1ccc(Br)cn1`: the growth was 98.8% in [1]; 110% in test [2]; 96.3% in test [3]; 93.4% in test [4]; 107% in [5]; 109% in test [6]. For the same compound, the growth in [7] is 113%; in test [8], 80.4%.
With `COc1ccc(-c2nc3c(c(C)nn3-c3ccc(F)cc3)c(=O)[nH]2)cc1`, the growth is 92.3% in test [1]; 81.6% in test [2]; 56.9% in [3]; 52.1% in test [4]; 65.8% in [5]; 6.33% (active) in test [6]. For the same compound, the growth is 70.8% in [10], 86.9% in [8] and 98.1% in test [9].
Regarding `C=C1C(=O)O[C@H]2[C@H]1CC/C(COC(=O)NCc1cc3ccccc3[nH]1)=C\CC[C@@]1(C)O[C@@H]21`, the growth is 52.7% in [1]; 54.7% in [2]; -56.8% (active) in test [3]; -100% (active) in [4]; -54.8% (active) in test [5]; -75.9% (active) in [6]. Besides, the growth in [10] is 92.5%; in test [8] it was 2.95% (active); in test [9], 1.8% (active).
Consider `Nc1ncnc2nc(Br)[nH]c12`, for which the growth in test [1] was 102%; in test [2], 105%; in test [3], 100%; in test [4] it was 101%; in [5], 96.2%; in test [6], 98.7%. For the same compound, the growth was 93% in test [7], 98.1% in test [10], 94.3% in [8] and 96.1% in test [9].
`COc1cc2c(cc1-c1c(C)noc1C)ncc1nc(C3CCCCC3)n([C@@H](C)COC(F)F)c12`: the growth is 64.4% in test [1]; 39.2% in test [2]; 55.3% in [3]; 23.6% in test [4]; 28.9% in test [5]; 37.8% in [6]. Moreover, the growth in test [7] is 26.7%; in [10] it was 1.93% (active); in test [8], 46.1%; in test [9], 39.5%.
On to `Cc1ccc(-c2nc([P+](c3ccccc3)(c3ccccc3)c3ccccc3)c(N3C[C@H]4C[C@H](C3)c3cccc(=O)n3C4)o2)cc1`, for which the growth in [1] was 87.7%; in test [2], 80.6%; in test [3], 95.2%; in [4], 83.6%; in [5] it was 98.8%; in test [6], 109%. Further, the values for the growth in [7], in test [8] and in [9] were 98.5%, 78.4% and 96.6%, respectively.
On to `O=C(O)c1cccc2c1Cc1cc([N+](=O)[O-])ccc1-2`, for which the growth in test [1] is 102%; in test [2], 61.9%; in [3], 103%; in test [4] it was 103%; in test [5], 123%; in test [6], 102%. In addition, the growth is 89.5% in test [7], 93.1% in test [10] and 94% in test [9].
On to `Cn1cc(-c2csc(-c3cn(CCNC(=O)OC(C)(C)C)c4ccccc34)n2)c2cccnc21`, for which the growth in [1] was 88.2%; in test [2], 67.9%; in test [3], 87.8%; in test [4], 42.7%; in test [5], 122%; in test [6], 74.3%. Also, the values for the growth in test [10] and in test [8] were 82.4% and 43.4%, respectively.
In the case of `C=CC(=O)N[C@H](Cc1ccc(-c2cc(Cl)cc(Cl)c2)cc1)[C@H](O)[C@@H](O)C(=O)O`, the growth in test [1] was 90%; in test [2] it was 90%; in [3] it was 98.5%; in test [4], 86.8%; in [5], 81.7%; in [6], 101%. For the same compound, the growth in [7] is 84%; in test [10], 80.6%; in test [8], 80.2%; in [9] it was 102%.
On to `Cn1cc(-c2csc(-c3cn(CCCN4CCCCC4)c4ccc(F)cc34)n2)c2cccnc21`, for which the growth in test [1] is 93.5%; in test [2], 77.3%; in [3], 83.9%; in [4], 78.2%; in test [5], 99.7%; in test [6] it was 83.7%. Further, the growth is 73.4% in [10], -29.9% (active) in test [8] and 70.4% in test [9].
In the case of `Cc1ccc(-c2nc([P+](c3ccccc3)(c3ccccc3)c3ccccc3)c(N3CCOCC3)o2)cc1`, the growth was -18.7% (active) in [1]; 17.6% in [2]; 1.43% (active) in test [3]; 12% in [4]; 20.8% in [5]; 8.24% (active) in [6]. Further, the growth in test [7] was 13.1%; in [8], 8.32% (active); in [9], -8.12% (active).
